Measurements published in PubChem BioAssay (NCATS).
Records with an inconclusive call do not appear. Entries that show only a call come without a potency. Unmarked numbers belong to inactive results. The source made the active and inactive calls. The call rests on the fitted dose curve; in most records, active means well fitted curve in the direction sought with a large enough effect; inconclusive means small, poorly fitted or top-dose-only effect, or another doubt; inactive means no such curve, though single readings can be large; an effect the other way counts as inactive or inconclusive.

What was measured:
NIH3T3 = assay: qHTS assay to identify novel small-molecules to repurpose for Merkel cell carcinoma treatment (AID 1296009); conditions: MCC and control cell lines, CellTiter-Glo viability, 72 h; series mostly up to 44.8 µM; further: nearly all actives have a fitted effect of over 60% in size
In short: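 Cells were treated for 72 hr at 37 degree celsius with compounds in 8- or 11-point dose response. Viability was read by CellTiter-Glo luminescence, normalized to no-cell (cytotoxicity) and DMSO controls.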

C33A = assay: Primary qHTS to identify gynecologic anti-cancer compounds using libraries of approved drugs and bioactive compounds (AID 1345084); conditions: Gynecologic cancer cell panel viability, ATPlite luminescence, 48 h; series mostly up to 57.5 µM; further: nearly all actives have a fitted effect of over 55% in size; further: potency means the concentration at half of the fitted maximal effect
In short: (§1)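 48 h compound exposure at 37 C, 5% CO2; five-point qHTS. ATPlite luminescence readout of cell ATP.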

CAOV3 = assay: as above; conditions: Gynecologic cancer cell panel viability, ATPlite luminescence, 48 h; series mostly up to 57.5 µM
In short: as §1

CASKI = assay: as above; conditions: Gynecologic cancer cell panel viability, ATPlite luminescence, 48 h; series mostly up to 57.5 µM
In short: as §1

Es-2 = assay: as above; conditions: Gynecologic cancer cell panel viability, ATPlite luminescence, 48 h; series mostly up to 57.5 µM
In short: as §1

HeLa = assay: as above; conditions: Gynecologic cancer cell panel viability, ATPlite luminescence, 48 h; series mostly up to 57.5 µM
In short: as §1

Hek293T = assay: as above; conditions: Gynecologic cancer cell panel viability, ATPlite luminescence, 48 h, control line for the selectivity index; series mostly up to 57.5 µM
In short: as §1

JEG-3 = assay: as above; conditions: Gynecologic cancer cell panel viability, ATPlite luminescence, 48 h; series mostly up to 57.5 µM
In short: as §1

OV90 = assay: as above; conditions: Gynecologic cancer cell panel viability, ATPlite luminescence, 48 h; series mostly up to 57.5 µM
In short: as §1

PA-1 = assay: as above; conditions: Gynecologic cancer cell panel viability, ATPlite luminescence, 48 h; series mostly up to 57.5 µM
In short: as §1

SKOV3 = assay: as above; conditions: Gynecologic cancer cell panel viability, ATPlite luminescence, 48 h; series mostly up to 57.5 µM
In short: as §1

Tov-21-G = assay: as above; conditions: Gynecologic cancer cell panel viability, ATPlite luminescence, 48 h; series mostly up to 57.5 µM
In short: as §1

Tov112D = assay: as above; conditions: Gynecologic cancer cell panel viability, ATPlite luminescence, 48 h; series mostly up to 57.5 µM
In short: as §1

SMILES | Potency (NIH3T3) | Potency (C33A) | Potency (CAOV3) | Potency (CASKI) | Potency (Es-2) | Potency (HeLa) | Potency (Hek293T) | Potency (JEG-3) | Potency (OV90) | Potency (PA-1) | Potency (SKOV3) | Potency (Tov-21-G) | Potency (Tov112D)
COc1ccc2cc(-c3cc(-c4cc(Cl)cc(Cl)c4)nn3C(C)c3ccc(C(=O)NCCC(=O)O)cc3)ccc2c1 (stereo not given) | inactive | inactive | inactive | inactive | inactive | inactive | inactive | inactive | inactive | inactive | inactive | inactive | inactive
COc1cc2ncnc(Nc3ccc(F)c(Cl)c3)c2cc1O | inactive | inactive | inactive | inactive | inactive | inactive | inactive | inactive | – | inactive | inactive | inactive | inactive
C=CCCN1CCC2(CC1)CN(C(=O)c1c(F)cccc1F)c1ccc(Cl)cc12 | inactive | inactive | inactive | inactive | inactive | inactive | inactive | inactive | inactive | inactive | inactive | inactive | inactive
CN1CCc2cc3c(cc2C(=O)Cc2cc4c(cc2C1)OCO4)OCO3 | inactive | inactive | inactive | inactive | inactive | inactive | inactive | inactive | inactive | inactive | inactive | inactive | inactive
CCCn1cc2c(nc(NC(=O)Nc3ccc(OC)cc3)n3nc(-c4ccco4)nc23)n1 | inactive | inactive | inactive | inactive | inactive | inactive | inactive | inactive | inactive | inactive | – | inactive | inactive
CC[C@@H]1C[C@]1(NC(=O)[C@@H]1C[C@@H]2CN1C(=O)[C@H](C(C)(C)C)NC(=O)OCC(C)(C)CCCCc1cccc3c1CN(C3)C(=O)O2)C(=O)NS(=O)(=O)C1CC1 | inactive | inactive | inactive | inactive | inactive | inactive | inactive | – | inactive | inactive | inactive | inactive | inactive
CCC(CC)C(=O)OC12C(OC(=O)C(C)C)C(C)C3(O)C(C=C(CO)CC4(O)C(=O)C(C)=CC43)C1C2(C)C (stereo not given) | inactive | inactive | inactive | inactive | 0.0708 µM (active) | inactive | inactive | inactive | – | inactive | inactive | inactive | inactive
CCC(C)C1NC(=O)C(Cc2ccccc2)NC(=O)C(CCCCCC(=O)C(O)CO)NC(=O)C2CCCCN2C1=O (stereo not given) | inactive | inactive | inactive | inactive | inactive | inactive | inactive | inactive | – | – | inactive | inactive | inactive
O=C(Nc1ccccc1C(=O)Nc1ccc(CCO)cc1)c1ccc([N+](=O)[O-])cc1 | inactive | inactive | inactive | inactive | inactive | inactive | inactive | inactive | inactive | inactive | inactive | inactive | inactive
COC(=O)CC[C@@H](C)C1CCC2C3CCC4C[C@H](OC(C)=O)CCC4(C)C3C[C@H](O)C21C (stereo not given in full) | inactive | inactive | inactive | inactive | inactive | inactive | inactive | inactive | inactive | inactive | inactive | inactive | inactive
CC(C)(O)C1CC(=O)C2(C)C(CCC3(C)C(c4ccoc4)OC(=O)C4OC432)C12CCC(=O)OC2 (stereo not given) | inactive | inactive | inactive | inactive | inactive | inactive | inactive | – | inactive | – | inactive | inactive | inactive
CCCN1CCC=C(c2cc(-c3ccc(C)cc3)no2)C1 | inactive | inactive | inactive | inactive | inactive | inactive | inactive | inactive | inactive | inactive | inactive | inactive | inactive
O=C(Nc1ncc([N+](=O)[O-])s1)c1ccccc1O | inactive | inactive | inactive | inactive | – | inactive | inactive | inactive | inactive | inactive | inactive | inactive | inactive
Cc1cc(C(=O)Nc2cc(Oc3ccc4nc(NC(=O)C5CC5)cn4n3)ccc2C)n(C)n1 | – | inactive | inactive | inactive | inactive | inactive | inactive | inactive | inactive | inactive | 10 µM (active) | – | –
COc1ccccc1N1CCN(CC(C(=O)NC(C)(C)C)c2ccccc2)CC1 (stereo not given) | inactive | – | inactive | inactive | inactive | inactive | inactive | inactive | inactive | inactive | inactive | inactive | inactive
CC(OC1OCCN(Cc2n[nH]c(=O)[nH]2)C1c1ccc(F)cc1)c1cc(C(F)(F)F)cc(C(F)(F)F)c1 (stereo not given) | – | inactive | inactive | inactive | inactive | inactive | inactive | inactive | inactive | inactive | inactive | inactive | –
CC(=O)C1=CCC2C3CC=C4CC(O)CC(O)C4(C)C3C(O)CC12C (stereo not given) | inactive | – | inactive | – | – | inactive | inactive | inactive | inactive | inactive | – | – | –
C[C@@H]1C[C@H](C)CN(CCC(=O)Nc2ccc(Br)cc2)C1 | – | inactive | inactive | inactive | inactive | inactive | inactive | inactive | inactive | inactive | inactive | inactive | –
CC(=O)O[C@H]1CC2C(COC(=O)CC(C)C)=CO[C@@H](OC(=O)CC(C)C)C2[C@]12CO2 (stereo not given in full) | inactive | inactive | – | – | inactive | inactive | inactive | inactive | inactive | – | – | inactive | inactive
C=C1[C@H]2CC[C@H](C(=O)O)[C@@]23CC[C@H](C3)C1(C)C | inactive | inactive | inactive | – | inactive | inactive | inactive | inactive | inactive | inactive | inactive | inactive | inactive
Cc1[nH]c(/C=C2\C(=O)Nc3ccc(S(=O)(=O)N(C)c4cccc(Cl)c4)cc32)c(C)c1C(=O)N1CCN(C)CC1 | – | inactive | 25.1 µM (active) | inactive | inactive | inactive | inactive | inactive | inactive | inactive | inactive | inactive | –
CCOc1ccc(S(=O)(=O)N2CCCCCC2)c2ccccc12 | inactive | inactive | – | inactive | inactive | inactive | inactive | inactive | inactive | inactive | inactive | inactive | inactive
COc1ccc(S(=O)(=O)Nc2c(C)cc(C)cc2C)cc1 | – | inactive | inactive | inactive | inactive | inactive | inactive | inactive | inactive | inactive | inactive | inactive | –
C/C=C(/C)C(=O)O[C@H]1C=C(CO)C(=O)[C@H](OC(=O)/C(C)=C/CO)[C@H]1C(C)C | – | 10 µM (active) | 11.2 µM (active) | – | – | – | – | – | – | – | – | – | –
CC1CCCC(O)CCC/C=C/c2cc(OS(=O)(=O)O)cc(O)c2C(=O)O1 (stereo not given) | inactive | inactive | – | inactive | inactive | inactive | inactive | inactive | inactive | inactive | inactive | inactive | inactive
